GC-B act: GC-B (human) receptor activation | HEK293-GC-B cells, CNP EC30, cGMP TR-FRET; 0% at EC30 CNP, 100% saturating CNP | activation, % at 10 µM | actives 0.11% (n = 370,000);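 active = activation at 10 µM reaching about 35% in either raw or pattern-adjusted values, limit read from the data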
ADAM10 inh: ADAM10 inhibition, QFRET primary screen; O14672; recombinant ADAM10, EDANS/DABCYL FRET peptide cleavage, 3 h; inhibition, % at 7 µM; actives 0.62% (n = 370,000); AID 720582;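 active = inhibition above a per-campaign cutoff equal to the mean of compounds falling between control-based bounds plus 3 SD, cut at about 20% in these data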;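 note: 0% = DMSO wells while the 100% control is not disclosed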
GC-A act: GC-A (human) enzyme activation | activation, % at 10 µM | actives 0.14% (n = 370,000) | HEK293 GC-A cells, cGMP TR-FRET, EC30 ANP; 0% at EC30 ANP, 100% saturating ANP | P16066 | AID 1671463; in the data active = activation above about 40%
ADAM17 inh: inhibitors of human ADAM17; recombinant ADAM17, EDANS/DABCYL FRET peptide cleavage; AID 720648; actives 0.83% (n = 370,000); inhibition, % at 6.95 µM; P78536;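 active = inhibition above the mean of compounds lying between control limits plus 3 SD, set per campaign, cut at about 8.5% in these data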;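 note: 0% = DMSO-only wells as the low control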
proKLK7 act: proKLK7 (human) activation, primary screen. actives 0.9% (n = 370,000). P49862. activation, % at 7 µM. purified proKLK7, EDANS-DABCYL substrate fluorescence; 100% is mature enzyme control, 0% vehicle;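 active = activation above the mean of all tested compounds plus 3 SD, computed per campaign excluding outliers beyond control limits, cut at about 13% in these data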
Target sequence (P49862 whole entry, looked up): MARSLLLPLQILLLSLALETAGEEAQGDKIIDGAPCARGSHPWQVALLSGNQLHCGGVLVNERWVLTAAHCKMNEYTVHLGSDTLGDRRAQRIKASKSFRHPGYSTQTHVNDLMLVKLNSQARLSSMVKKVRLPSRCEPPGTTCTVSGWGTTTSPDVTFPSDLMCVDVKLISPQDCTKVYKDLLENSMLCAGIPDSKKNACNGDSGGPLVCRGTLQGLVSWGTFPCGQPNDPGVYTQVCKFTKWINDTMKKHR
* = called active by the depositor; i = inactive; . = no result given. Rows were chosen to be rich in hits. Some 2.2% of all compounds tested hit in one or more screens of this group.

SMILES	GC-B act	ADAM10 inh	GC-A act	ADAM17 inh	proKLK7 act
C#Cc1ccc([C@H]2C=C(C(=O)N3CCN(Cc4ccccc4)CC3)O[C@@H](OCC)[C@@H]2CCCO)cc1	-9	0	-2	-4	0
O=C(COC(=O)Cc1ccccc1[N+](=O)[O-])NCc1ccc(F)cc1	-2	2	3	-1	-1
COCC(=O)N[C@@H]1C[C@@H]2O[C@H](CO)CC[C@@H]2O[C@@H]1CCc1ccc(-c2ccccc2)cc1	6	-11	7	-4	0
COc1ccc(S[C@]2(C(=O)NCC(C)C)CC(=O)N[C@@H]2c2ccc(OC)cc2)cc1	-3	-1	-2	-2	0
COC(=O)c1ccc(Oc2ccc(S(=O)(=O)N3CCCCC3)cc2N)cc1	-1	10	3	0	0
COc1cc(NC(=O)c2[nH]c(C)c(C(C)=O)c2C)c(OC)cc1Cl	5	1	6	-3	.
CC(C)CN1CN2Cc3cc(F)ccc3C2CS1(=O)=O (configuration not stated)	4	-5	-4	-1	0
Cc1nc2ccc(Br)cc2c(-c2ccccc2)c1C(=O)O	17	11	44*	4	0
Cc1ccc(-n2c(SCC(=O)Nc3ccccc3-c3ccccc3)nnc2-c2ccco2)cc1	-7	7	-9	4	1
Cc1c(Nc2cc(Cl)c3nonc3c2[N+](=O)[O-])c(=O)n(-c2ccccc2)n1C	37*	5	15	1	0
COc1ccc(C(=O)OCCN2CCN(C3CN(Cc4cn(Cc5cccc(C)c5)nn4)S(=O)(=O)C3)CC2)cc1OC (configuration not stated)	-2	-3	-1	-4	0
Cc1ccc(C2CC2C(=O)NNC(=S)Nc2cccc(C)c2)cc1 (configuration not stated)	-1	9	-1	5	1
CN(C)C=Nc1nc2c(Br)ccc(Br)c2cc1C(=O)NCC(C)(C)C	-8	-2	48*	0	0
c1ccc(-c2nc3cnccn3c2Nc2ccc3c(c2)OCCO3)cc1	36*	-2	45*	-4	1
COC(=O)[C@H](C(C)C)N(CCc1cn(CC2CCCCC2)nn1)S(=O)(=O)c1ccccc1Br	6	3	0	0	1
Oc1c(C(Nc2cccc(C(F)(F)F)c2)c2ccncc2)ccc2cccnc12 (configuration not stated)	-3	12	-5	45*	1
CCN(CC)CCOc1cc2c(nn1)Oc1ccccc1N2C	4	i	5	-210	16*
Cc1ccc(-n2c(SCC(=O)c3ccc(F)cc3)nnc2-c2cccnc2)cc1	7	6	-2	1	0
CC(C)C(C#CC1CC1)NCc1ccc2c(c1)OCO2 (configuration not stated)	-6	-5	-7	-2	0
COc1ccc(C(CC(=O)c2ccc(O)cc2)S(=O)(=O)c2ccc(C)cc2)cc1 (configuration not stated)	-8	-96	-1	-31	46*
S=C(c1ccc(-c2cccc(Cl)c2)o1)N1CCCCC1	11	6	7	-1	0
O=C(CCSC1=NCCCN1)c1ccc(F)cc1	-1	-20	78*	-8	-1
CCN1CCN(Cc2ccc(NC(=O)c3cc(NC(=O)C(=O)c4c[nH]c5ccccc45)cc(OC)c3)cc2C(F)(F)F)CC1	-2	22*	-2	9.0*	-3
CC(=O)C1=C(C)N(Cc2ccc(F)cc2)C(=S)NC1c1ccc(Cl)cc1 (configuration not stated)	-12	13	-12	3	0
COc1ccc2[nH]c3c(c2c1)CCN[C@]31C(=O)N(Cc2cn(Cc3ccccc3)nn2)c2ccc(F)cc21	4	-15	0	-6	1
SMILES	GC-B act	ADAM10 inh	GC-A act	ADAM17 inh	proKLK7 act
Cc1ccc(NCc2nnc(SCC(=O)c3ccccc3)n2Cc2ccco2)c(C)c1	-1	29*	-15	0	0
CN1CCN(S(=O)(=O)c2cccc(C(=O)NCCOc3ccccc3)c2)CC1	3	5	-1	1	1
COCCn1c(=NC(=O)CCS(=O)(=O)c2ccccc2)sc2cc(C(=O)OC)ccc21	2	8	61*	2	0
O=C(CCSc1ccccn1)c1ccccc1	4	10	52*	2	0
Cc1ccc(NC(=O)CN(C)Cc2ccc(Cl)cc2)cc1	2	7	1	8.8*	0
Cc1cccc(Nc2nc3c(S(=O)(=O)c4ccccc4)nnn3c3ccccc23)c1	42*	-2	36	-1	0
N#Cc1nc(NCC(F)F)nc(Nc2cc(F)cc(F)c2)n1	39*	4	44*	5	0
Cc1nc2ccc(NC(=O)c3cc([N+](=O)[O-])cc([N+](=O)[O-])c3Cl)cc2s1	21	8	80*	3	1
CC(C)NC(=S)NNc1ncnc2sc3c(c12)CC(C)(C)OC3	38*	0	33	-3	0
COc1ccccc1-c1cc(C(F)(F)F)nc(S(=O)(=O)CCCC(=O)N2CCCCC2C)n1 (configuration not stated)	9	-18	78*	-7	-7
COc1ccc(-c2csc(NC(=O)CSc3nc(C)cs3)n2)cc1	-3	5	1	1	0
O=C1CCC[C@H]2C[C@H](NCc3ccc(F)cc3)CC[C@]23CCCN13	-5	-8	-5	-4	.
Cc1ccc(-c2csc(NC(=O)CN3C(=O)CCC3=O)n2)cc1	4	-10	55*	-5	0
C[C@@H]1C(=O)N2N=Cc3cc4ccccc4cc3[C@H]2N2N=Cc3cc4ccccc4cc3[C@@H]12	1	-10	-8	-5	-1
CC(C)CCn1cnc2c(c1=O)c1nc3ccccc3nc1n2Cc1ccc2c(c1)OCO2	50*	-4	39	-1	-1
Cc1cc(N2CCOCC2)nc(N2CCOCC2)c1C#N	-2	-8	4	-2	0
CC1(C(=O)Nc2ccc(Cl)c(C(F)(F)F)c2)Cc2c(-c3ccccc3)ccnc2O1 (configuration not stated)	5	-4	-1	-4	0
OC(c1ccccc1)(c1ccccc1)c1cnc2ccccn12	-12	-3	-6	-4	.
CC(=O)N1CCN(C(=S)c2ccc(-c3ccc(Cl)cc3)o2)CC1	48*	5	43*	3	0
CC(C)CNC(=O)c1coc(=O)c(Br)c1	5	-492	3	-126	27*
CC1CCN(CCCn2c(=S)[nH]c3ccc(N4CCOCC4)cc3c2=O)CC1	-6	-115	-5	-30	53*
CCn1nc([N+](=O)[O-])c2c(-c3nc4ccccc4o3)c(N)n(CCCOC)c2c1=O	5	-42	46*	-15	1

Bioassay records from PubChem.
